The record followed here is PubChem BioAssay (NCATS).

Assay [1] is described as follows: P-glycoprotein substrates identified in KB-8-5-11 adenocarcinoma cell line, qHTS therapeutic library screen (AID 1346987). Further: nearly all actives have a fitted effect of over 65% in size. In a few lines: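 KB-8-5-11, a colchicine-selected P-gp-overexpressing KB-3-1 subline, was grown without colchicine for the assay. Cells were seeded at 500 cells/well, dosed in concentration-response and incubated 72 h at 37 degree C, 5% CO2. Viability was read by CellTiter-Glo luminescence.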
In general terms: In qHTS, concentration-response curves come from the screen itself.

Assay [2] can be described thus: P-glycoprotein substrates identified in KB-3-1 adenocarcinoma cell line, qHTS therapeutic library screen (AID 1346986). Further: nearly all actives have a fitted effect of over 60% in size. The essentials:
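Cells seeded 500/well in DMEM/10% FCS; compounds pinned in dose-response; 72 h incubation; CellTiter-Glo added, 5 min, luminescence. KB-8-5-11 run ±tariquidar to test reversal of P-gp resistance.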

Assay [3] concerns Zika virus NS2B-NS3 protease (unlinked complex). In words: Primary screen GU Rhodamine qHTS for Zika virus inhibitors: Unlinked NS2B-NS3 protease assay (AID 1347159). Further: nearly all actives have a fitted effect of over 60% in size. The essentials: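 Percent inhibition derives from the 15-min fluorescence change (ex 480, em 540 nm), normalized to no-enzyme and no-inhibitor wells. Reactions contained 25 nM NS2B-NS3 complex and 1.5 microM substrate in 10 mM Tris-HCl pH 8.0.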

In assay [4] the test system is Zika virus NS2B-NS3 protease (linked construct). The experiment in a line: Primary screen NINDS Rhodamine qHTS for Zika virus inhibitors (AID 1347160). Further: nearly all actives have a fitted effect of over 55% in size. The essentials: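 In 10 mM Tris-HCl pH 8.0 containing 0.01% Tween 20, linked NS2B-NS3 protease (25 nM final) is exposed to test compounds for 15 min. Cleavage of 1.5 microM Rhodamine110 substrate is tracked by fluorescence over 15 min.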

Inconclusive results are not listed. A number with no mark means an inactive call. The source made the active and inactive calls. The call rests on the fitted dose curve; in most records, active means well fitted curve in the direction sought with a large enough effect; inconclusive means small, poorly fitted or top-dose-only effect, or another doubt; inactive means no such curve, though single readings can be large; an effect the other way counts as inactive or inconclusive.

As for `CC1=CC(=O)C(=C(C)C)CC2C(C)(O)CCC12O` (stereo not given), the Potency result in assay [1] is “inactive”.
Turning to `O=C(/C=C/c1ccc(O)cc1)O[C@@H]1C[C@@](O)(C(=O)O)C[C@@H](O)[C@@H]1O`, the Potency result in assay [1] is “inactive”.
On to `CC1(C)Oc2ncnc(N)c2N=C1c1ccc(C2CCC(CC(=O)O)CC2)cc1` (stereo not given), for which the Potency result in assay [2], in assay [3] and in assay [4] was “inactive” in each case.
For `Cc1nnc(-c2ccc3occ(-c4ccc(S(C)=O)cc4)c3c2)o1` (stereo not given), the Potency entry in assay [2], in assay [3] and in assay [4] was “inactive” in each case.
In the case of `CC(C)c1cc2c(c(O)c1O)[C@@]13CCCC(C)(C)C1[C@@H](O)[C@@H]2OC3=O` (stereo not given in full), the Potency result in assay [1] is “inactive”.
As for `CC(=O)OC1CC2(C)C(CCC(C)C23Cc2c(O)cc4c(c2O3)CNC4=O)C(C)(C)C1O` (stereo not given), the Potency entry in assay [2], in assay [3] and in assay [4] was “inactive” throughout.
With `COC(=O)C1=COC(O[C@@H]2O[C@H](COC(=O)/C=C/c3ccc(O)cc3)[C@@H](O)[C@H](O)[C@H]2O)C2C(CO)=CCC12` (stereo not given in full), the Potency entry in assay [2], in assay [3] and in assay [4] was “inactive” each time.
As for `FC(F)(F)Oc1ccc(-c2ccc3nnc(C(F)(F)F)n3c2)cc1`, the Potency entry in assay [2], in assay [3] and in assay [4] was “inactive” throughout.
Turning to `C=CC1(C)CC2CCC3C(C)(C(=O)O)CCCC3(C)C2=CC1=O` (stereo not given), the Potency entry in assay [2], in assay [3] and in assay [4] was “inactive” each time.
Regarding `CC1(C)CCC2(C(=O)O)CCC3(C)C(=CCC4C5(C)CCC(O)C(C)(CO)C5C(O)CC43C)C2C1` (stereo not given), the Potency result in assay [1] was “inactive”.
In the case of `OC[C@H]1O[C@@H](OCc2ccccc2)[C@H](O[C@@H]2OC[C@@H](O)[C@H](O)[C@H]2O)[C@@H](O)[C@@H]1O`, the Potency result in assay [2], in assay [3] and in assay [4] was “inactive” throughout.
Consider `CCCc1[nH]nc2c1C(c1cc(Cl)cc(Cl)c1O)C(C#N)=C(N)O2` (stereo not given), for which the Potency result in assay [2] and in assay [4] was “inactive” each time.
For the molecule `CC(C)=CCc1cc(O[C@@H]2O[C@H](CO[C@@H]3OC[C@](O)(CO)[C@H]3O)[C@@H](O)[C@H](O)[C@H]2O)ccc1O`, the Potency entry in assay [2] and in assay [3] was “inactive” throughout.
For `C=C(C)[C@@H]1CC[C@]2(C)CC[C@]3(C)C(CCC4[C@@]5(C)CC[C@H](O)C(C)(C)C5CC[C@]43C)C12` (stereo not given in full), the Potency entry in assay [2], in assay [1] and in assay [4] was “inactive” throughout.
`COc1cc(C)c(C(=O)NC2C(C)OC(OC3CCC(C)C4C3C=C(C)C3/C(C)=C\CC/C(C)=C/C5(C)C=C(C(=O)O)C(C)CC56OC(=O)/C(=C(\O)C34C)C6=O)C(O)C2(C)O)c(O)c1` (stereo not given): in assay [1], the outcome is “inactive [at 9.29 µM]”.
Take `COc1cc(C2CC(=O)Nc3c2cc(Br)c2ccccc32)cc(OC)c1OC` (stereo not given): the Potency result in assay [2], in assay [3] and in assay [4] was “inactive” in each case.
Regarding `CCC(C)/C=C(C)/C=C/C1=CC2=C(Cl)C(=O)C(C)(OC(C)=O)C(=O)C2=CN1C(CC(=O)O)C(=O)O` (stereo not given), the Potency entry in assay [1] was “inactive”.
Consider `N=C(N)c1ccc2nc(-c3cc(CC(=O)NC(CC(=O)O)C(=O)O)cc(-c4cc(S(N)(=O)=O)ccc4O)c3O)[nH]c2c1` (stereo not given), for which the Potency entry in assay [2] and in assay [4] was “inactive” throughout.
On to `CC1CC2OCC3(O)CCC(O)C(C14CC(c1ccoc1)OC4=O)C23CO` (stereo not given), for which the Potency result in assay [1] is “inactive”.
Still for that read-out and setting: the value for `C=C1C(O)C(OC(=O)c2ccccc2)C2C(C)(C(=O)O)CCCC2(C)C1CC/C(C)=C\CO` (stereo not given) was “inactive”.
As to `CC1CC2(O)OC(=O)C3=C2C(CCC3)[C@@]12C[C@@H](c1ccoc1)OC2=O` (stereo not given in full), the Potency result in assay [2], in assay [1] and in assay [4] was “inactive” in each case.
As to `CC(C)C1NC(=O)C2CCCN2C1=O` (stereo not given), the Potency entry in assay [2], in assay [3] and in assay [4] was “inactive” throughout.
Take `CC(=O)OCC1=C[C@@H]2OC(=O)C3=CO[C@@H](O[C@@H]4O[C@H](CO)[C@@H](O)[C@H](O)[C@H]4O)[C@H]1[C@@H]32`: the Potency entry in assay [2], in assay [3] and in assay [4] was “inactive” each time.
On to `COc1cc(OC)cc(-c2ccc3c(-c4ccc(F)cc4)[nH]nc3n2)c1`, for which the Potency result in assay [2], in assay [3] and in assay [4] was “inactive” each time.
In the case of `OC[C@@]1(O)CO[C@H](OC[C@H]2O[C@@H](OC(CCCCc3ccc(O)cc3)CCc3ccc(O)cc3)[C@H](O[C@H]3OC[C@](O)(CO)[C@H]3O)[C@@H](O)[C@@H]2O)[C@@H]1O` (stereo not given in full), the Potency result in assay [1] was “inactive”.
For `COc1ccc(S(=O)(=O)Nc2nc(-c3cccc([N+](=O)[O-])c3)cs2)cc1OC`, in assay [1], the Potency entry is “inactive”.
`C[C@@H]1CC[C@]2(C(=O)O[C@@H]3O[C@H](CO[C@@H]4O[C@H](CO)[C@@H](O)[C@H](O)[C@H]4O)[C@@H](O)[C@H](O)[C@H]3O)CC[C@]3(C)C(=CCC4[C@@]5(C)CC[C@H](O)[C@](C)(C(=O)O)C5CC[C@]43C)[C@@H]2[C@]1(C)O` (stereo not given in full): in assay [1], the outcome is “inactive [at 9.29 µM]”.
Consider `C[C@@H]1O[C@@H](OC[C@H]2O[C@@H](OCc3ccccc3)[C@H](O)[C@@H](O)[C@@H]2O)[C@H](O)[C@H](O)[C@H]1O`, for which, in assay [1], the Potency result is “inactive”.
With `CC1(C)O[C@H]2CC(=O)OC[C@@]23C1=C(O)C(=O)[C@]1(C)C3CC[C@@]2(C)[C@H](c3ccoc3)OC(=O)[C@H]3O[C@]321` (stereo not given in full), the Potency result in assay [2], in assay [3] and in assay [4] was “inactive” each time.
